KKLEB cytotox – cytotoxicity in KKLEB CF airway cells, primary screen, cytotoxicity control for CF NF-kB inhibitor project, cell-based, uHTS, fluorescence assay plates. KKLEB CF airway cells viability, ATPlite luminescence, overnight; stronger effect = lower value; cells stimulated with P. aeruginosa culture filtrate. activity change (cytotoxicity), % at 5 µM. 360,000 tested, 0.36% active;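 active = corrected activity change at or below -50% at 5 µM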
MITF TRPM1 inh – inhibitors of MITF-dependent TRPM1 promoter reporter, primary screen, cell-based, SK-MEL-5, single point, luciferase; SK-MEL-5 TRPM1 promoter luciferase, 24 h; inhibition, % at 12.5 µM; 330,000 tested, 0.83% active;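 active = mean inhibition across replicates of 60% or more, whatever share of single replicates reaches that level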
Beta2AR agonist – beta2AR agonists driving receptor internalization, primary screen, cell-based, FAP fluorogen, flow cytometry; Beta-2 adrenergic receptor (Homo sapiens), P07550; Am2.2-beta2AR cells; response, % (test concentration not listed); 340,000 tested, 0.43% active;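 active = response above a set limit, near 3 SD of response in nonfluorescent compounds, cut at about 42% in these data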
Target sequence (P07550 whole entry, looked up): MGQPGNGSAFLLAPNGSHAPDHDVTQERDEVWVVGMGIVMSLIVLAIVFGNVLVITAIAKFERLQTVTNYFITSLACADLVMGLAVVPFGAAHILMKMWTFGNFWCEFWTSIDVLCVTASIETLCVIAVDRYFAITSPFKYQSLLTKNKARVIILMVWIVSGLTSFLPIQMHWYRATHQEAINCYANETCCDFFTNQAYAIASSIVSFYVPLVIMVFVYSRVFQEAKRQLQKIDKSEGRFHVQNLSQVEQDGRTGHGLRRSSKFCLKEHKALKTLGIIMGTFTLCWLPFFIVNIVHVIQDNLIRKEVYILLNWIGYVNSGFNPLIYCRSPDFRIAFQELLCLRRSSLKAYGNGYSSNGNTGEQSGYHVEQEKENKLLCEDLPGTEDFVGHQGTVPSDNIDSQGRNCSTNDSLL
CF NFkB inh – inhibitors of PAF-induced NF-kB signaling, primary screen, cell-based, GFP fluorescence, uHTS. KKLEB NF-kB-GFP reporter, GFP fluorescence overnight. inhibition, % at 5 µM. 360,000 tested, 0.86% active;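 active = at least 50% inhibition at 5 µM, scaled per plate between neutral and stimulator controls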;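 also: PAF is a Pseudomonas aeruginosa culture filtrate used as stimulus; plate controls were PAF-stimulated DMSO wells for no effect and unstimulated DMSO wells for full effect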
HIF-2a block – HIF-2a reporter inhibitors, primary screen, luminescence, 786-0 RCC cells; inhibition, % at 18.8 µM; 360,000 tested, 0.72% active; 786-0 RCC cells HIF-2a reporter, luciferase luminescence, overnight; AID 624352, 2012;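 active = inhibition of the luminescence signal of 40% or more relative to plate controls, in a single-dose primary screen at 18.75 µM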
Peg3 promoter – Peg3 promoter-driven luciferase inhibitors, primary screen, cell-based, HeLa, luciferase luminescence. inhibition, % at 20 µM. AID 588405, 2011. 360,000 tested, 1.7% active. HeLa PEG-Prom luciferase reporter, overnight;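 active = inhibition of at least 50% at 20 µM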
* hit, by the source's call; · = no result given; ! = not active in a repeat. Hits are enriched below; roughly 2.8% of the tested compounds scored in any of these assays.

SMILES	KKLEB cytotox	MITF TRPM1 inh	Beta2AR agonist	CF NFkB inh	HIF-2a block	Peg3 promoter
CCCc1ccc(-c2cc(C(=O)N3CCN(c4ccccn4)CC3)c3ccccc3n2)cc1	-76*	-16	26	12	-122	-40
CCOc1ccc2nc(SCC(=O)N3c4ccccc4Sc4ccccc43)c(C#N)cc2c1	-17	10	13	8	16	6
CC1CC(=O)c2c(cc3c(-c4c(O)cc(O)c5c(O)c6c(cc45)OC(C)CC6=O)c(O)cc(O)c3c2O)O1 (stereo unspecified)	-49	79*	-3	53*	91*	105*
COc1cc(/C=C/C(=O)c2ccc(Cl)s2)cc(OC)c1O	-23	28	-3	42	27	52*
COc1cccc(/C=C2/SC(=S)N(CCC(=O)N3CCOCC3)C2=O)c1	1	-12	14	30	2	19
CC(=O)N(C1=C(N2CCOCC2)C(=O)c2ccccc2C1=O)c1ccc(C(=O)O)cc1	0	13	8	-4	64*	12
CC(=O)Nc1ccc(CN(C)c2c(C)nc3ccc(C(=O)NCCc4ccccn4)cn23)cc1	-9	·	·	-12	6	5
COc1cc2[nH]c3c(N4CCN(c5ccccn5)CC4)ncnc3c2cc1OC	6	38	19	-22	24	100*
CC(=O)c1cc2c(cc1NC(=O)CSc1nnc(C3CC3)n1C)OCO2	-2	·	·	-20	15	-4
CC(C)(C)OC(=O)NCCCCCNC(=O)c1nc[nH]c1C(=O)NCCCCCNC(=O)OC(C)(C)C	-25	54	20	19	-1	64*
CCCCC(=O)N(C)c1c(C)nc2ccc(C(=O)N3CCN(S(=O)(=O)CC)CC3)cn12	-1	·	·	2	14	5
COC(=O)[C@@]1(Cc2ccc(F)cc2)[C@H]2c3cc(C(=O)N(C)C)n(Cc4ccc(C)o4)c3C[C@H]2CN1C(=O)c1ccccc1	·	·	·	·	7	·
Cc1cccc(C)c1N1C(=O)c2ccccc2NC(=O)C1C(=O)Nc1ccc2c(c1)OCCO2 (stereo unspecified)	·	·	·	·	1	·
CSc1ccccc1C(=O)OCC(=O)N1CCCCCC1	10	-13	-4	2	-68	-98
COc1ccc(/C=C2\COc3ccccc3C2=O)cc1OC	2	8	12	12	-10	95*
Cc1ccc(-c2nc(CSCC(=O)N3CCN(c4ccccn4)CC3)c(C)o2)cc1	4	·	-15	-17	2	8
CC(C)C(=O)N1CCN(c2ccc(NC(=O)COc3ccccc3[N+](=O)[O-])cc2)CC1	-6	39	14	11	-6	91*
Cc1nc(Nc2nc(-c3ccccc3)cc(=O)[nH]2)nc2ccccc12	0	-1	-4	-154	-229	64*
COc1ccc(C(=O)NC(=S)NNC(=O)[C@H]2C[C@@H]2c2ccccc2)cc1OC	-15	-3	1	10	21	61*
COC(=O)/C(=C/c1cccnc1)NC(=O)c1ccccc1	13	-3	4	-17	24	-13
CCCCCNCc1ccc(Cl)cc1	6	3	2	12	17	3
CCn1c2ccccc2c2cc(N=C3SC(CC(=O)Nc4ccccc4)C(=O)N3C)ccc21 (stereo unspecified)	-52*	0	5	56*	20	11
CCCCCc1cc(=O)oc2c(C(CCN3CCCC3)c3ccc(N(C)C)cc3)c(OC)cc(OC)c12 (stereo unspecified)	-27	79*	35	14	15	97*
CN(C)c1ccnc2sc(C(N)=O)c(N)c12	-36	-10	15	91*	17	-7
Cc1cc(NC(=O)COC(=O)C2COc3ccccc3O2)no1 (stereo unspecified)	-4	12	0	-5	11	64*
SMILES	KKLEB cytotox	MITF TRPM1 inh	Beta2AR agonist	CF NFkB inh	HIF-2a block	Peg3 promoter
CCNC(=O)C1(C)CCN(C(=O)c2ccc(N(C)C)cc2)C1 (stereo unspecified)	21	·	·	-8	2	-17
COc1ccc(NS(=O)(=O)c2ccc3c(c2)CCCN3C(C)=O)cc1	5	13	2	-17	1	9
CN(C)CCNc1ncnc2c1ncn2[C@H]1CN(Cc2ccc(Cl)cc2)C[C@@H](CO)O1	9	·	·	-4	10	-8
CN(C)CCCN(C(=O)COc1ccccc1)c1nc2ccc(Cl)cc2s1	-2	1	29	2	-80	-66
CCCCOc1ccc(/C=C/C(=O)OCC(=O)N2CC(=O)Nc3ccccc32)cc1OCC	0	11	44*	-18	-10	13
Cc1cc(-c2ccccc2)n(-c2cc(N/N=C/c3ccccc3O)ncn2)n1	-54*	50	4	74*	47*	45
O=C(C[C@@H]1C[C@H]2c3cc(NC(=O)c4cccnc4)ccc3O[C@H]2[C@H](CO)O1)NCc1ccc(Oc2ccccc2)cc1	5	·	·	-10	23	23
O=C(NCNC(=O)c1ccccc1)c1ccccc1	-10	8	63*	8	-1	5
Cc1cccc(N2CCN(C(=O)c3ccc(CS(=O)(=O)c4ccccc4C)o3)CC2C)c1 (stereo unspecified)	-11	30	33	53*	20	52*
O=C(c1ccc(Cl)cc1Cl)c1ncc(C(F)(F)F)cc1Cl	6	-9	-4	-5	13	4
CN(C)C(=O)CCc1ccc2c3c([nH]c2c1)[C@]1(CCC2CCCC2)[C@@H](C(=O)N2CCOCC2)C[C@H](CC(=O)NCC24CC5CC(CC(C5)C2)C4)C(=O)N1CC3	-2	4	1	18	-27	35
CCCCCCCCCCCCCCCC[n+]1cccc(C(=O)N(CC)CC)c1	-93*!	18	15	91*!	46*	105*
Cc1ccccc1N1CC(=O)N(c2ccccc2C)CC1=O	0	20	4	1	16	16
O=c1[nH]c(/C(Cl)=C/c2cc(Cl)ccc2O)nc2cc(Cl)ccc12	-53*	-5	5	17	-93	21
CCOCCCNC(=O)/C(C#N)=C/c1ccc(-c2ccc(S(=O)(=O)N3CCOCC3)cc2)o1	-11	-6	22	13	17	45
COC(=O)/C(=C(/F)Sc1cc(C)c(O)c(C)c1)C(F)(F)F	1	24	7	-4	8	63*
CN(Cc1ccccc1)Cc1cc(=O)oc2ccc3ccccc3c12	-6	·	·	-14	-5	-12
CCc1noc(C)c1C(=O)N(CC)CC(=O)NCc1ccc(F)cc1	8	·	·	-18	4	-4
